Results filed as inconclusive are left out. Calls of active or inactive are those of the source. How the source made its calls, unless noted: active means hit-call score of the fitted dose curve at least 0.9, where 1 is the maximum; inconclusive means response in the unintended direction; inactive means score below 0.9.
Key:
[1] = biological target: Cytochrome P450 2C19 (Homo sapiens) (UniProt P33261); test: NVS_ADME_hCYP2C19: NovaScreen (NVS) CYP450-related Enzyme Activity (ADME) Assay for human CYP2C19 (AID 2283113);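 further: potency for inhibition seen as loss of fluorescent signal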
Method in brief: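 Compounds first screened in duplicate at 10 uM, then confirmed in concentration series. Insect-cell-expressed human CYP2C19 turned over a fluorogenic substrate, and fluorescence was read after 1 h. Inhibition taken as signal loss relative to acetonitrile.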

[2] = biological target: human CYP2C9, CYP2C9 (gene 1559) (UniProt P11712); test: NVS_ADME_hCYP2C9: NovaScreen (NVS) CYP450-related Enzyme Activity (ADME) Assay for human CYP2C9 (AID 2283108)
Chain of human CYP2C9, CYP2C9 (gene 1559) (P11712 whole entry, looked up): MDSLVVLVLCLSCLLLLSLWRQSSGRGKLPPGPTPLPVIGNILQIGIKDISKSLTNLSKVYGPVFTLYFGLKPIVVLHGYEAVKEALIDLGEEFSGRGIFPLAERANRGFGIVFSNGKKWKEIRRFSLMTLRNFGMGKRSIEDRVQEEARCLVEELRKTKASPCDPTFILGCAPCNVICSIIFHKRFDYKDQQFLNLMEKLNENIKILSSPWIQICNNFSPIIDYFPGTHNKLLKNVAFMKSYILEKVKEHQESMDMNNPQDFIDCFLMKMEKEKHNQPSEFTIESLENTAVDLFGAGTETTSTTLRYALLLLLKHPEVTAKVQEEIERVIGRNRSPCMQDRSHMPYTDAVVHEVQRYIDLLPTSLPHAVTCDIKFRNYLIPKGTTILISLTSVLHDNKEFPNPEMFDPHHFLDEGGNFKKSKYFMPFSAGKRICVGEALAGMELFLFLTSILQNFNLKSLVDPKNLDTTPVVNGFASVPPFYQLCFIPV
Method in brief: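 Recombinant human CYP2C9 expressed in SF9 cells, fluorogenic substrate, fluorescence read 0.75 h after dosing. Chemicals first run in duplicate at 10 uM, with actives followed in concentration series; loss of signal versus acetonitrile baseline.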

[3] = biological target: Cytochrome P450 2C18 (Homo sapiens) (UniProt P33260); test: NVS_ADME_hCYP2C18: NovaScreen (NVS) CYP450-related Enzyme Activity (ADME) Assay for human CYP2C18 (AID 2283103; active means hit-call score of the fitted dose curve at least 0.9, where 1 is the maximum; inactive means score below 0.9)
Chain of Cytochrome P450 2C18 (Homo sapiens) (P33260 whole entry, looked up): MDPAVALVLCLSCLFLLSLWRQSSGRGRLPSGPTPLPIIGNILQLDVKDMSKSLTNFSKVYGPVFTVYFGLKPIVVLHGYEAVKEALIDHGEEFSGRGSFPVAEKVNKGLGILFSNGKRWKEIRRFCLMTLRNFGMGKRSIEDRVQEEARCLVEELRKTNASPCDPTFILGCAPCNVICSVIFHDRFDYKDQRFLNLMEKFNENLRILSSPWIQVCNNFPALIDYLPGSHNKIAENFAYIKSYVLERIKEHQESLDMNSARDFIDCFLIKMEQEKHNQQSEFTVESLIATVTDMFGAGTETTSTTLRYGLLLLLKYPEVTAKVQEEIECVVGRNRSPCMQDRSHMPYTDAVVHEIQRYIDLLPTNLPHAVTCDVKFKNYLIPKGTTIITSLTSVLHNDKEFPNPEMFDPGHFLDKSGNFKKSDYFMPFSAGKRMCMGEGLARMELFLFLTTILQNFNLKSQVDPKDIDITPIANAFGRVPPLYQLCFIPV
Method in brief: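 Enzyme activity measured by fluorescence 0.5 h after compound addition, using recombinant CYP2C18 and a specific substrate. Actives from duplicate 10 uM screening were retested in concentration series (top 20 uM); acetonitrile served as negative baseline.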

[4] = biological target: human CYP2D6, CYP2D6 (gene 1565) (UniProt P10635); test: NVS_ADME_hCYP2D6: NovaScreen (NVS) CYP450-related Enzyme Activity (ADME) Assay for human CYP2D6 (AID 2283107)
Chain of human CYP2D6, CYP2D6 (gene 1565) (P10635 whole entry, looked up): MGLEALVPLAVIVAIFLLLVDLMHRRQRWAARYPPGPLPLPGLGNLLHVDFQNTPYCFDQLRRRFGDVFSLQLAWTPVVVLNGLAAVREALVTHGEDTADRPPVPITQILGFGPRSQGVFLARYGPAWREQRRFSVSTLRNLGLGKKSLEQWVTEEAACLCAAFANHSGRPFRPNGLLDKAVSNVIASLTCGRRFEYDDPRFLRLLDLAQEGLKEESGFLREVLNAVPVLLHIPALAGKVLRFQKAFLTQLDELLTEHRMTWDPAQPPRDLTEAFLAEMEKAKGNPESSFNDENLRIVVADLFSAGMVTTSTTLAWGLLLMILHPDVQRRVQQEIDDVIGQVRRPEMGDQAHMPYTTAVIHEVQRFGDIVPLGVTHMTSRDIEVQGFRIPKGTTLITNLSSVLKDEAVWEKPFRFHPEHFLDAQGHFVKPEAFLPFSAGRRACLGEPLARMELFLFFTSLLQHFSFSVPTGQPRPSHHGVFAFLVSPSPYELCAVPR
Method in brief: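 Fluorescence readout of recombinant CYP2D6 (insect-cell derived) activity after 1 h incubation with test chemical. Acetonitrile served as baseline, loss-of-signal direction. Single-concentration duplicate screening at 10 uM preceded concentration-response retesting.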

[5] = biological target: Cytochrome P450 3A4 (Homo sapiens) (UniProt P08684); test: NVS_ADME_hCYP3A4: NovaScreen (NVS) CYP450-related Enzyme Activity (ADME) Assay for human CYP3A4 (AID 2283110)
Chain of Cytochrome P450 3A4 (Homo sapiens) (P08684 whole entry, looked up): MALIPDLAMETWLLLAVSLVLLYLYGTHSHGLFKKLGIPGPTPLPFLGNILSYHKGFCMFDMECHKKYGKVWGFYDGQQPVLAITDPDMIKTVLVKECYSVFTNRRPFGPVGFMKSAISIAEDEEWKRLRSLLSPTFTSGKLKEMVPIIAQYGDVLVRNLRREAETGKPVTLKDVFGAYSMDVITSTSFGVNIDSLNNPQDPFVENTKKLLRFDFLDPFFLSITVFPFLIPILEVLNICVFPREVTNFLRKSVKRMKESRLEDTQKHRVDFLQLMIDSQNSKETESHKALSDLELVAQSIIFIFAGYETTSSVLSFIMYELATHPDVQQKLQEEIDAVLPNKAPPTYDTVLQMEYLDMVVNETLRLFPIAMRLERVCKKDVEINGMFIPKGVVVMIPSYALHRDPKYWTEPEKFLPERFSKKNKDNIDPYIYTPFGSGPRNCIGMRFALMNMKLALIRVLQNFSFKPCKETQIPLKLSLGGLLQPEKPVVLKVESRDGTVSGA
Method in brief: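 Recombinant CYP3A4 from insect cells, fluorescence enzyme read-out, 0.33 h after chemical addition. Acetonitrile = negative control/baseline. Primary HTS: 10 uM in duplicate; actives re-tested in concentration series.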

[6] = biological target: human CYP2J2, CYP2J2 (gene 1573) (UniProt P51589); test: NVS_ADME_hCYP2J2: NovaScreen (NVS) CYP450-related Enzyme Activity (ADME) Assay for human CYP2J2 (AID 2283106)
Chain of human CYP2J2, CYP2J2 (gene 1573) (P51589 whole entry, looked up): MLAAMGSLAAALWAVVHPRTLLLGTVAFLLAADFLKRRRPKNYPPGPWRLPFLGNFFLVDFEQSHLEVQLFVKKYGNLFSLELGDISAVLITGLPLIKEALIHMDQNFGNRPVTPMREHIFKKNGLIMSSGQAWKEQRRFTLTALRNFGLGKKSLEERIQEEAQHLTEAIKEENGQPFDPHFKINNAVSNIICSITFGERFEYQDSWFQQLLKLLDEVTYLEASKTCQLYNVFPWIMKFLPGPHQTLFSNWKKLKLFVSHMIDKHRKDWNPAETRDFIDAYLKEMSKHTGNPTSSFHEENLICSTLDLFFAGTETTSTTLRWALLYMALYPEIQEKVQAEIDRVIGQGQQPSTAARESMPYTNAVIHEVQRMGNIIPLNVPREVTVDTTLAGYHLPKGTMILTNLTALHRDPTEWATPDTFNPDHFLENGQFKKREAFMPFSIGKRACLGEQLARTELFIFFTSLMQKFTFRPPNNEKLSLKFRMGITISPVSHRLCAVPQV
Method in brief: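 Chemicals were first tested at 10 uM in duplicate, and hits meeting criteria such as 30% inhibition were run in singleton concentration series with a 20 uM top concentration. Enzyme activity of recombinant CYP2J2 was measured by fluorescence after 1 h, relative to acetonitrile.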

**Q.** How did the AC50 [1] turn out when O=C(Nc1ccccc1-c1ccc(Cl)cc1)c1cccnc1Cl was run?
**A.** Its AC50 is 0.661 µM (active).

**Q.** Which outcome [2] does the source give for CCCN(CC)CC1COC2(CCC(C(C)(C)C)CC2)O1 (stereo unspecified) here?
**A.** The outcome was “inactive”.

**Q.** What does the source list for CCOc1cc(C(C)(C)C)ccc1C1COC(c2c(F)cccc2F)=N1 (stereo unspecified)?
**A.** outcome [3]: inactive; AC50 [1]: 7.62 µM (active)

**Q.** Which outcome [2] does the source give for CC1(C)C(C(=O)OC(C#N)c2cccc(Oc3ccccc3)c2)C1(C)C (stereo unspecified) here?
**A.** The outcome was “inactive”.

**Q.** And the AC50 [1]?
**A.** The AC50 was 13.8 µM (active).

**Q.** How did the outcome [4] turn out when CCOC(=O)C(C)OC(=O)c1cc(Oc2ccc(C(F)(F)F)cc2Cl)ccc1[N+](=O)[O-] (stereo unspecified) was run?
**A.** The outcome was “inactive”.

**Q.** What about the AC50 [1] of the same molecule?
**A.** The AC50 was 4.01 µM (active).

**Q.** Which outcome [5] does the source give for OC(c1ccc(Cl)cc1)(c1ccc(Cl)cc1)C(Cl)(Cl)Cl here?
**A.** Its outcome is “inactive”.

**Q.** And the AC50 [1]?
**A.** Its AC50 is 0.806 µM (active).

**Q.** How did the AC50 [4] turn out when Cn1c(-c2ccccc2)cc(-c2ccccc2)[n+]1C was run?
**A.** Its AC50 is 5.06 µM (active).

**Q.** Which outcome [2] does the source give for CC(C)C1(C)N=C(c2ncccc2C(=O)O)NC1=O (stereo unspecified) here?
**A.** The outcome was “inactive”.

**Q.** For Cc1c(COC(=O)[C@@H]2[C@H](/C=C(\Cl)C(F)(F)F)C2(C)C)cccc1-c1ccccc1, which AC50 [1] is on record?
**A.** Its AC50 is 12.9 µM (active).

**Q.** For CCOP(=S)(OCC)Oc1nc(Cl)n(C(C)C)n1, which AC50 [1] is on record?
**A.** The AC50 was 0.317 µM (active).

**Q.** For COCc1cnc(C2=NC(C)(C(C)C)C(=O)N2)c(C(=O)O)c1 (stereo unspecified), which AC50 [6] is on record?
**A.** The AC50 was 3.83 µM (active).

**Q.** Which outcome [4] does the source give for N#CN=C1SCCN1Cc1ccc(Cl)nc1 here?
**A.** Its outcome is “inactive”.

Source: PubChem BioAssay (EPA / NIEHS)
